Experiment [1] can be described thus: NCI Yeast Anticancer Drug Screen. Data for the rad50 strain (AID 155).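 Note: 0% = growth of vehicle-only cultures of the same strain.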 The conditions noted are these: S. cerevisiae rad50 strain growth inhibition, hits give high values. The method in brief:
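Inhibition values express reduced yeast growth in compound-treated cultures relative to vehicle-treated controls.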

Experiment [2] is described as follows: NCI Yeast Anticancer Drug Screen. Data for the mec2-1 strain (AID 157). Conditions: S. cerevisiae mec2-1 strain, hits give high values. The method in brief: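 mec2-1 yeast strain, carrying an alteration in DNA damage repair or cell cycle control, was exposed to compounds; growth inhibition was measured relative to vehicle-treated controls.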
Experiment [3] can be described thus: NCI Yeast Anticancer Drug Screen. Data for the sgs1 mgt1 strain (AID 161).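 Note: 0% = growth of cultures given vehicle only.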 Conditions: S. cerevisiae sgs1 mgt1 strain, hits give high values. The gist of the method: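 This yeast growth screen uses a strain with defined DNA-repair lesions; compound-treated growth is compared with vehicle-treated growth.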
The nature of experiment [4]: NCI Yeast Anticancer Drug Screen. Data for the cln2 rad14 strain (AID 165).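 Note: 0% = growth equal to vehicle treated cultures.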 Conditions: S. cerevisiae cln2 rad14 strain, hits give high values. The gist of the method:
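Yeast carrying cln2 and rad14 alterations (cell cycle control and DNA damage repair) were exposed to compounds. Growth inhibition was measured against vehicle-treated controls.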

Experiment [5] is described as follows: NCI Yeast Anticancer Drug Screen. Data for the bub3 strain (AID 167). The conditions noted are these: S. cerevisiae bub3 mutant strain, hits give high values. The method in brief:
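Steps: expose the mutant yeast strain to compound; grow alongside vehicle-treated cultures; measure growth; express inhibition against the vehicle cultures.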

The nature of experiment [6]: NCI Yeast Anticancer Drug Screen. Data for the mlh1 rad18 strain (AID 175). The conditions noted are these: S. cerevisiae mlh1 rad18 strain growth inhibition, hits give high values. The gist of the method:
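Growth inhibition of the yeast strain was measured after compound exposure and expressed relative to vehicle-treated controls. The strain carries defined defects in DNA damage repair.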

The mark [7] stands for this setting: at 5.0 µM (retest, dose inferred, filed as 0.5).
Where [8] appears, read: at 50.0 µM (retest, dose inferred, filed as 5.0).

Compounds without any hit were thinned out: in the full panel of roughly 79,000, 15% have a hit. A number with no mark means an inactive call. The source made the active and inactive calls. Cut-off read from the data, not from the text of the source: active = growth inhibition above about 70%; inactive = the rest.

On to `Oc1c(C(O)(c2ccccc2)c2ccc3ccccc3c2O)ccc2ccccc12`, for which the growth inhibition in experiment [1] (setting [7]) was 17%; in experiment [1] (setting [8]) it was 81% (active); in experiment [1] (at 50.0 µM), 84.8% (active); in experiment [2] (setting [7]), 3%; in experiment [2] (setting [8]) it was 81% (active); in experiment [2] (at 50.0 µM), 84.4% (active). Further, the growth inhibition in experiment [3] (setting [7]) was 13%; in experiment [3] (setting [8]), 76% (active); in experiment [3] (at 50.0 µM), 79.4% (active); in experiment [4] (setting [7]), 9%; in experiment [4] (setting [8]) it was 96% (active); in experiment [4] (at 50.0 µM), 82.5% (active). Besides, the growth inhibition was 21% in experiment [5] (setting [7]); 95% (active) in experiment [5] (setting [8]); 89.2% (active) in experiment [5] (at 50.0 µM); 9% in experiment [6] (setting [7]); 85% (active) in experiment [6] (setting [8]); 86.9% (active) in experiment [6] (at 50.0 µM).

For `O=C(Oc1cccc2cccnc12)c1cccnc1`, the growth inhibition in experiment [1] (setting [7]) was 93% (active); in experiment [1] (setting [8]) it was 98% (active); in experiment [1] (at 50.0 µM), 93.5% (active); in experiment [2] (setting [7]) it was 58%; in experiment [2] (setting [8]), 99% (active); in experiment [2] (at 50.0 µM) it was 99.2% (active). Moreover, the growth inhibition in experiment [3] (setting [7]) was 89% (active); in experiment [3] (setting [8]) it was 99% (active); in experiment [3] (at 50.0 µM) it was 98% (active); in experiment [4] (setting [7]), 43%; in experiment [4] (setting [8]) it was 94% (active); in experiment [4] (at 50.0 µM) it was 92.2% (active). The growth inhibition was 97% (active) in experiment [5] (setting [7]); 98% (active) in experiment [5] (setting [8]); 97.8% (active) in experiment [5] (at 50.0 µM); 82% (active) in experiment [6] (setting [7]); 98% (active) in experiment [6] (setting [8]); 97.5% (active) in experiment [6] (at 50.0 µM).

As for `Cc1cc(-c2ccccc2)c(C)c(-c2ccccc2)c1-c1ccccc1`, the growth inhibition in experiment [1] (setting [7]) is 5%; in experiment [1] (setting [8]), 4%; in experiment [1] (at 50.0 µM) it was 74.6% (active); in experiment [2] (setting [7]), 0%; in experiment [2] (setting [8]), -1%; in experiment [2] (at 50.0 µM), 37.9%. Also, the growth inhibition is 3% in experiment [3] (setting [7]); 7% in experiment [3] (setting [8]); 40% in experiment [3] (at 50.0 µM); -5% in experiment [4] (setting [7]); 64% in experiment [4] (setting [8]); 80.7% (active) in experiment [4] (at 50.0 µM). The growth inhibition in experiment [5] (setting [7]) was -13%; in experiment [5] (setting [8]) it was 13%; in experiment [5] (at 50.0 µM), 57.4%; in experiment [6] (setting [7]), 1%; in experiment [6] (setting [8]), 16%; in experiment [6] (at 50.0 µM), 60.8%.

Consider `CC(=O)SC(C[N+](=O)[O-])c1ccc2c(c1)OCO2` (stereo not given), for which the growth inhibition in experiment [1] (setting [7]) is 55%; in experiment [1] (setting [8]) it was 91% (active); in experiment [1] (at 50.0 µM), 91% (active); in experiment [2] (setting [7]) it was 69%; in experiment [2] (setting [8]), 100% (active); in experiment [2] (at 50.0 µM), 93% (active). Moreover, the growth inhibition in experiment [3] (setting [7]) was 53%; in experiment [3] (setting [8]), 99% (active); in experiment [3] (at 50.0 µM), 93.5% (active); in experiment [4] (setting [7]) it was 44%; in experiment [4] (setting [8]), 57%; in experiment [4] (at 50.0 µM), 91.3% (active). Moreover, the growth inhibition was 63% in experiment [5] (setting [7]); 96% (active) in experiment [5] (setting [8]); 92.5% (active) in experiment [5] (at 50.0 µM); 59% in experiment [6] (setting [7]); 97% (active) in experiment [6] (setting [8]); 90.3% (active) in experiment [6] (at 50.0 µM).

Regarding `O=[N+]([O-])c1cccc(S(=O)(=O)Cl)c1`, the growth inhibition in experiment [1] (setting [7]) was -1%; in experiment [1] (setting [8]), 10%; in experiment [1] (at 50.0 µM) it was -15.3%; in experiment [2] (setting [7]), 2%; in experiment [2] (setting [8]), 3%; in experiment [2] (at 50.0 µM), 14.9%. Further, the growth inhibition in experiment [3] (setting [7]) was 1%; in experiment [3] (setting [8]) it was 6%; in experiment [3] (at 50.0 µM), 14.2%; in experiment [4] (setting [7]) it was -3%; in experiment [4] (setting [8]) it was 0%; in experiment [4] (at 50.0 µM) it was 43.9%. For the same molecule, the growth inhibition in experiment [5] (setting [7]) was -2%; in experiment [5] (setting [8]), 4%; in experiment [5] (at 50.0 µM), 59.5%; in experiment [6] (setting [7]), -1%; in experiment [6] (setting [8]), 2%; in experiment [6] (at 50.0 µM), 33.5%.

Values taken from PubChem BioAssay (NCI).
